Assay results reported in PubChem BioAssay (NCI).
Compounds without any hit were thinned out: in the full panel of roughly 83,000, 20% have a hit.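 The endpoint reported here, percent growth, reads 100 for growth as untreated, 0 for no net growth and -100 for all cells dead.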 The source made the active and inactive calls. How the source made its calls: active means growth percent below 10; inactive means the rest.

tested on: HL-60(TB) leukemia; experiment: NCI-60 one-dose screen, 48 h (100 = growth as untreated, 0 = no growth, -100 = all killed); settings: 10 µM unless noted

**Q.** `CC1=C/C(=C(\c2cc(C)c(O)c(C(=O)O)c2)c2c(Cl)cccc2Cl)C=C(C(=O)O)C1=O` was tested. Which growth did it give?
**A.** Its growth is 106% (inactive).

**Q.** For `COC(=O)/C(CCC=C(C)C)=C1\[C@@H](OC(C)=O)C[C@@]2(C)[C@H]1C[C@@H](O)[C@H]1[C@@]3(C)CC[C@H](NCc4ccccc4)[C@@H](C)[C@@H]3CC[C@@]12C`, which growth is on record?
**A.** Its growth is 43% (inactive).

**Q.** With `COc1ccc(-c2nsc3c2NC(=O)CC3c2cccc(F)c2)cc1` (stereo unspecified) as the molecule, how does the growth read?
**A.** The growth was 39.2% (inactive).

**Q.** `Nc1nc2c(c(-c3nc(N)nc4c3CCc3ccccc3-4)n1)CCc1ccccc1-2` was tested. Which growth did it give?
**A.** Its growth is 105% (inactive).

**Q.** With `CN(CCc1ccccc1)C(=S)N(C(=O)c1ccc([N+](=O)[O-])cc1)c1ccc(Cl)cc1` as the molecule, how does the growth read?
**A.** The growth was 45% (inactive).

**Q.** With `Cc1cc(C)c([I+]c2c(C)cc(C)cc2C)c(C)c1` as the molecule, how does the growth read?
**A.** Its growth is -64.3% (active).

**Q.** For `O=C(/C=C/C12c3ccccc3C(c3ccccc31)C1C(=O)N(c3ccccc3)C(=O)C12)c1ccccc1` (stereo unspecified), which growth is on record?
**A.** Its growth is 10.5% (inactive).

**Q.** How did the growth turn out when `CCCc1c(CC)c(=N)c2ccccc2n1C` was run?
**A.** Its growth is 32.7% (inactive).

**Q.** `CN1CCN(Cc2ccc(NC(=O)c3cncc(C#Cc4cnc(N)c5ccc(C#N)cc45)c3)cc2C(F)(F)F)CC1` was tested. Which growth did it give?
**A.** Its growth is -17% (active).

**Q.** How did the growth turn out when `OC[C@@H](O)C(O[C@@H]1O[C@H](CO)[C@H](O)[C@H](O)[C@H]1O)[C@H](O)[C@@H](O)CO` (stereo partly specified) was run?
**A.** Its growth is 94.9% (inactive).

**Q.** Which growth does the source give for `NS(=O)(=O)c1ccc(C(=O)NN2C(=O)c3c(Br)c(Br)c(Br)c(Br)c3C2=O)cc1` here?
**A.** Its growth is 103% (inactive).

**Q.** For `O=c1oc2ccc(F)cc2c(=O)n1-c1ccc(Br)cc1F`, which growth is on record?
**A.** The growth was -45.3% (active).

**Q.** Which growth does the source give for `NC(=O)Nc1ccc2ncnc(Nc3ccc(Cl)cc3)c2c1` here?
**A.** The growth was 99.9% (inactive).

**Q.** How did the growth turn out when `CCOC(=O)c1ccc2c(c1)c1c(C)c3cnccc3c(C)c1n2C` was run?
**A.** The growth was -18.8% (active).

**Q.** For `O=C1/C(=C\c2ccc([N+](=O)[O-])cc2)CS(=O)(=O)C/C1=C/c1ccc([N+](=O)[O-])cc1`, which growth is on record?
**A.** The growth was -38.4% (active).

**Q.** `CC(NC(=O)c1ccccc1)C(=O)Nc1ccccc1` (stereo unspecified) was tested. Which growth did it give?
**A.** Its growth is 107% (inactive).

**Q.** For `OC(c1ccccc1)(c1ccccc1)C(F)(F)F`, which growth is on record?
**A.** Its growth is 77.1% (inactive).

**Q.** How did the growth turn out when `CC(=O)CC[C@H]1C(=O)N[C@@H](C(C)C)C(=O)N[C@@H](Cc2cc(O)cc(F)c2)C(=O)N2CCC[C@H](N2)C(=O)O[C@H](/C(C)=C/C=C/C(=O)OC(C)(C)C)C/C=C/C=C/[C@H](O)[C@H](C)[C@H]1O` was run?
**A.** Its growth is 56% (inactive).

**Q.** With `Cc1nc(Nc2ccc(NC(=S)Nc3ccccc3)cc2)nc2nc(Nc3ccc(S(=O)(=O)O)cc3)[nH]c(=O)c12` as the molecule, how does the growth read?
**A.** The growth was 132% (inactive).

**Q.** `O=S(=O)(c1ccc(OCCO)cc1)c1ccc(OCCO)cc1` was tested. Which growth did it give?
**A.** The growth was -0.844% (active).

**Q.** With `COc1cc(NC(=O)Nc2cnc(Nc3ccc(N4CCOCC4)cc3)nc2Oc2ccc(F)cc2)cc(OC)c1` as the molecule, how does the growth read?
**A.** Its growth is 65.4% (inactive).

**Q.** Which growth does the source give for `CCC1CCc2nc3sc(C(=O)Nc4ccccc4F)c(N)c3cc2C1` (stereo unspecified) here?
**A.** The growth was 21.5% (inactive).

**Q.** With `CN1CCCc2cc(/C=C3\SC(=S)N(C(Cc4ccc(O)cc4)C(=O)O)C3=O)ccc21` (stereo unspecified) as the molecule, how does the growth read?
**A.** The growth was 99.9% (inactive).

**Q.** Which growth does the source give for `Cn1c2ccc(Br)cc2c2c3c(c4c5ccccc5[nH]c4c21)C(=O)N(O)C3=O` here?
**A.** The growth was -58.6% (active).

**Q.** With `CCCCCCNC(=O)Oc1ccc(/C(=C(/CC)Cc2ccccc2)c2ccc(OCCCN(C)C)cc2)cc1` as the molecule, how does the growth read?
**A.** Its growth is 64.2% (inactive).

**Q.** How did the growth turn out when `Nc1nc(Cl)c2c(ncn2Cc2ccc(CCl)cc2)n1` was run?
**A.** Its growth is 90.5% (inactive).
